# Experimental data from the supplement of paper PMC8540655.
# Unmarked numbers belong to inactive results.
# System: Aedes aegypti larvae
# Test: larval motility relative to same well at 0 h (fraction); higher = more motile (less active compound), active = 0.4 or less
# Conditions: 10 µM
# In short: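 Aedes aegypti larvae, hatched in pond salt solution with yeast at 25 °C and collected after 18–24 h, were dispensed at about 10 per well (100 µL) in 96-well plates. Compounds were tested at 10 µM, 1% v/v DMSO, with solvent and larvicide control wells on each plate. INVAPP movies (200 frames, 100 ms intervals) were recorded at 0, 2 and 24 h. Relative motility is each well's score divided by its 0 h score, median of three independent larval batches.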
Structure (SMILES),larval motility (2 h),larval motility (24 h)
COC1CC2CCC(C)C(O)(O2)C(=O)C(=O)N2CCCCC2C(=O)OC(C(C)CC2CCC(OCCO)C(OC)C2)CC(=O)C(C)/C=C(\C)C(O)C(OC)C(=O)C(C)CC(C)/C=C/C=C/C=C/1C (stereo not given),0.921,1.02
Nc1nnnn1CCOc1c2[nH]c3ccc(Cl)cc3c2cc2c1[nH]c1ccc(Cl)cc12,0.958,1.16
Oc1c(C(Nc2ccccn2)c2ccccc2)ccc2cccnc12 (stereo not given),0.721,1.07
O=c1oc2ccc(Br)cc2cc1CSc1ncc[nH]1,0.806,0.972
O=C1CCC(N2C(=O)c3ccccc3C2=O)C(=O)N1 (stereo not given),1.17,1.13
CCN(CC)CCn1c(=N)n(CC(O)COc2ccc(Cl)cc2Cl)c2ccccc21 (stereo not given),0.783,0.86
COc1cccc(N2CCN(C3=Nc4c(F)cccc4[C@H](CC(=O)O)N3c3cc(C(F)(F)F)ccc3OC)CC2)c1,1.02,1.01
N#Cc1cc([N+](=O)[O-])ccc1Oc1ccccc1Cl,1.05,1.15
Cc1ccc(NC(=O)c2cc(Cl)ccc2O)cc1,0.656,0.616
C/C(=N\NC(=O)C1CC1c1ccccc1)c1ccc(NC(=O)c2ccco2)cc1 (stereo not given),0.804,0.958
CN(C)CCCNC(=O)c1ccc(-c2cc(O)c3ncccc3c2)cc1,0.79,0.683
C[C@@H](NC(=O)c1ccccc1-c1ccccc1)B(O)O,0.616,0.615
C[C@H](Cn1cnc2c(N)ncnc21)OCP(=O)(O)O,1.31,1.07
CCCCOC(=O)Nc1cc2nc(C3CCCCC3)[nH]c2cc1N(CC)CC,0.544,0.594
CC(C)N(c1cc(-c2ccccc2)sc1C(=O)O)C(=O)[C@H]1CC[C@H](C)CC1,0.697,0.742
O=C(NC(=O)N1CCCc2ccccc21)c1cccc(Cl)c1,0.838,1.04
O=C(O)[C@H]1C2CCC(CC2)[C@@H]1Nc1nc(-c2c[nH]c3ncc(F)cc23)ncc1F,0.877,1.17
O[C@@](Cn1cnnn1)(c1ccc(F)cc1F)C(F)(F)c1ccc(-c2ccc(OCC(F)(F)F)cc2)cn1,0.718,0.564
O=S(=O)(NCB(O)O)c1ccc(-c2nnn[nH]2)cc1C(F)(F)F,0.999,1.46
CCC[C@@H]1C[C@@H](C(=O)N[C@@H]([C@H]2O[C@H](SC)[C@H](O)[C@@H](O)[C@H]2O)[C@H](C)Cl)N(C)C1,0.804,0.885
COc1ccc(CNC(=O)C2CCN([C@H](C)c3cccc4ccccc34)CC2)cc1,0.771,0.922
Cc1cc(Nc2ccc(F)cc2)nc(SCc2nc3ccccc3[nH]2)n1,0.661,0.622
COc1ccc(CNC(=O)C(NS(=O)(=O)c2ccc3nc(C)sc3c2)C(C)C)cc1 (stereo not given),0.329 (active),0.365 (active)
CC(C)Cn1c(=O)n(C)c(=O)c2c(-c3cncn3C)n(Cc3cccc4ccccc34)nc21,0.612,0.874
COc1ccccc1NC(=O)c1ccccc1Sc1ccc([N+](=O)[O-])cc1,0.911,0.861
CCc1nc2ccccn2c1C(=O)NCc1ccccc1,1.39,0.997
O=C(NCc1ccccc1Cl)c1cnc2ccccc2n1,1.23,0.674
COc1ccc(SC(=O)N[C@H](CCC(=O)O)C(=O)O)cc1,0.861,0.93
NC(=O)c1nccn([C@@H]2O[C@H](CO)[C@@H](O)[C@H]2O)c1=O,0.824,1.16
CC(C)(C)c1cccc(-c2nc3cc(C(=N)N)ccc3[nH]2)c1O,1.04,0.466
